Columns and labels:
Settings in all cases: concentration: 1 μM, replicates: in singlicate; n = 1
QSK = test system: QSK
RAF1 = test system: RAF1
RET = test system: RET
RIOK1 = test system: RIOK1
RIOK2 = test system: RIOK2
RIOK3 = test system: RIOK3
RIPK1 = test system: RIPK1
RIPK2 = test system: RIPK2
RIPK4 = test system: RIPK4
RIPK5 = test system: RIPK5
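Also: KINOMEscan kinase panel screen.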

Compound | %Inh (QSK) [%] | %Inh (RAF1) [%] | %Inh (RET) [%] | %Inh (RIOK1) [%] | %Inh (RIOK2) [%] | %Inh (RIOK3) [%] | %Inh (RIPK1) [%] | %Inh (RIPK2) [%] | %Inh (RIPK4) [%] | %Inh (RIPK5) [%]
Cn1ccc2ncnc(Oc3ccc(NC(=O)Nc4ccccc4)cc3)c21 | 0 | 0 | 17 | 19 | 12 | 29 | 5 | 26 | 0 | 0
COc1ccccc1-c1ccc2c(NC(=O)C3CC3)n[nH]c2n1 [SB-711239] | 16 | 38 | 11 | 20 | 9 | 0 | 10 | 33 | 0 | 0
Cc1ccc(NC(=O)Nc2cc(C(C)(C)C)nn2-c2ccccc2)cc1 [GSK1014915] | 13 | 89 | 46 | 18 | 0 | 0 | 9 | 6 | 12 | 0
Cc1cc(-c2ccc3c(c2)CC[C@@H](N[C@@H](C)c2ccccc2)C3)cnc1N.Cl [GW412617] | 0 | 19 | 0 | 44 | 85 | 32 | 50 | 15 | 13 | 7
COc1ccc2nc(-c3cccc(C)n3)nc(Nc3ccncc3)c2c1 [GSK204919] | 0 | 6 | 18 | 24 | 0 | 16 | 0 | 33 | 5 | 0
CC(=O)Nc1nc2cnc(Nc3cc(NC(=O)c4cccc(CCC#N)c4)ccc3C)nc2s1 | 0 | 88 | 51 | 0 | 17 | 10 | 0 | 0 | 0 | 5
Clc1cc(Cl)cc(Nc2ccnc(Nc3cc(Cl)cc(Cl)c3)n2)c1 [GSK175726] | 0 | 17 | 10 | 34 | 91.7 | 35 | 0 | 41 | 10 | 6
Cc1ccc(C(=O)Nc2ccc(Nc3ccnc4cc(-c5ccccn5)ccc34)cc2O)cc1.Cl [GW440146] | 0 | 8 | 26 | 14 | 3 | 81 | 0 | 52 | 3 | 0
O=c1cc(N2CCOCC2)nc2n(Cc3cccc(Cl)c3Cl)ccn12 [GSK2286295] | 1 | 7 | 1 | 42 | 56 | 19 | 0 | 6 | 6 | 0
Cc1cc(N2Cc3ccccc3C2)nc(Nc2ccc(S(=O)(=O)N3CCOCC3)cc2)n1.Cl [GSK1669917] | 2 | 0 | 0 | 24 | 0 | 25 | 0 | 0 | 98.9 | 6
Cc1cccc(-c2cc(Nc3ccncc3)c3ccccc3n2)n1 [GSK223675] | 0 | 6 | 0 | 19 | 0 | 29 | 0 | 6 | 21 | 6
COc1ccc(Nc2nccc(-c3cccc(NC(=O)c4cc5cc(F)ccc5[nH]4)c3)n2)cc1 [GSK1229782] | 3 | 13 | 14 | 72 | 3 | 50 | 22 | 17 | 0 | 25
COC(=O)c1c(-c2ccccc2)c2cc(OC)ccc2c(=O)n1Cc1ccccc1 | 23 | 85 | 17 | 0 | 0 | 0 | 0 | 0 | 4 | 24
COc1cc(Nc2nccc(N3CCC(NC(=O)Nc4cc(C)ccc4C)C3)n2)cc(OC)c1OC (stereo not shown) [GSK1379762] | 0 | 19 | 25 | 60 | 6 | 34 | 4 | 8 | 18 | 0
COC(=O)c1c(-c2ccccc2)c2cc(C(=O)O)ccc2c(=O)n1Cc1ccccc1 | 0 | 81 | 21 | 0 | 26 | 11 | 0 | 0 | 0 | 0
Fc1cc(Cl)ccc1Nc1ccnc2cc(-c3ccc(CN4CCCCC4)o3)ccc12 [GW560116] | 29 | 8 | 22 | 12 | 0 | 0 | 8 | 61 | 0 | 0
Cc1nnc(-c2ccc3occ(-c4ccc(S(C)=O)cc4)c3c2)[nH]1 (stereo not shown) | 3 | 4 | 31 | 13 | 31 | 0 | 100 | 13 | 0 | 0

Compound | %Inh (QSK) [%] | %Inh (RAF1) [%] | %Inh (RET) [%] | %Inh (RIOK1) [%] | %Inh (RIOK2) [%] | %Inh (RIOK3) [%] | %Inh (RIPK1) [%] | %Inh (RIPK2) [%] | %Inh (RIPK4) [%] | %Inh (RIPK5) [%]
COc1ccc(C2=C(Nc3cccc(C(=O)O)c3)C(=O)NC2=O)cc1 [SB-390765] | 27 | 11 | 3 | 13 | 18 | 0 | 0 | 0 | 18 | 31
COc1ccc(CNC(=O)NC2CCN(c3ccnc(Nc4cc(OC)c(OC)c(OC)c4)n3)C2)cc1 (stereo not shown) [GSK1379748] | 0 | 0 | 0 | 35 | 0 | 32 | 17 | 16 | 28 | 48
Cc1cccc(-c2nc(Nc3ccc4[nH]ncc4c3)c3ccccc3n2)n1 [GW857175] | 4 | 8 | 13 | 39 | 8 | 29 | 0 | 0 | 44 | 35
CCn1c(-c2cccnc2O)nc2cnccc21 [SB-736715] | 0 | 0 | 5 | 6 | 0 | 0 | 0 | 0 | 21 | 0
CCn1c(-c2ccccn2)nc2cnccc21 [SB-736398] | 0 | 18 | 24 | 4 | 0 | 0 | 0 | 0 | 15 | 0
O=C(Nc1ccccc1)Nc1cccc(Oc2ccc3nccn3n2)c1 | 0 | 21 | 8 | 48 | 0 | 15 | 2 | 0 | 0 | 0
Cc1cccc(-c2nc(-c3ccc(S(C)(=O)=O)cc3)sc2-c2ccnc(NCCc3ccccc3)c2)c1 | 0 | 93.4 | 30 | 17 | 15 | 18 | 3 | 6 | 0 | 0
Cc1ccc(NC(=O)Nc2cccc(Cl)c2)cc1-c1ccc(C(=O)Nc2ccncc2)cc1 [GSK1398468] | 0 | 91.4 | 1 | 40 | 0 | 59 | 5 | 6 | 22 | 0
O=C(Nc1n[nH]c2nc(-c3nccs3)c(Br)cc12)C1CCCC1 [SB-742609] | 0 | 25 | 0 | 2 | 0 | 0 | 0 | 4 | 21 | 1
O=S(=O)(c1ccc(-c2ccnc3[nH]ccc23)cc1)N1CCCC1 [GSK846226] | 0 | 0 | 7 | 86 | 85 | 89 | 8 | 5 | 8 | 16
CC(C)(C)c1ccc(C(=O)Nc2cn3cc(Cl)ccc3n2)cc1 | 3 | 0 | 0 | 25 | 0 | 0 | 0 | 5 | 0 | 0
Cc1cc(NCC(c2ccccc2)c2ccccc2)nc(NCc2ccc(C(F)(F)F)cc2)n1 [GW497681] | 0 | 18 | 0 | 22 | 0 | 9 | 0 | 9 | 0 | 0
CCCc1ccc(S(=O)(=O)NC2CCN(c3ccnc(Nc4ccc(F)cc4)n3)C2)cc1 (stereo not shown) [GSK1379715] | 0 | 15 | 16 | 3 | 0 | 0 | 0 | 0 | 10 | 0
Nc1nc(-c2nccs2)c(-c2ccnc3ccccc23)s1 [GW693542] | 0 | 15 | 37 | 24 | 6 | 38 | 0 | 14 | 5 | 0
O=C(Nc1n[nH]c2nc(-c3nccs3)c(Br)cc12)C1CC1 [SB-742251] | 19 | 8 | 12 | 30 | 0 | 29 | 15 | 10 | 17 | 0
Cl.Oc1ccc(-c2nc(-c3ccccc3)[nH]c2-c2ccncc2)cc1 [SB-428218] | 0 | 61 | 26 | 0 | 0 | 0 | 0 | 22 | 14 | 0
Cc1csc(-c2nc(Nc3ccncc3)c3ccccc3n2)n1 [GW869640] | 35 | 0 | 0 | 38 | 39 | 1 | 0 | 52 | 44 | 34

From PMC5540273 (PLoS ONE, 2017)
